Test results from PubChem BioAssay (NCI).
This is part of a sample that, as a whole, favours compounds with a hit. Of some 83,000 tested, about 20% had one in any assay.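 Growth was measured after 48 h exposure to one concentration of compound in 96-well plates. Values under 10 count as active.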 Active and inactive are the calls of the source.

Test system: MDA-MB-468 breast
Experiment: NCI-60 one-dose screen, 48 h (100 = growth as untreated, 0 = no growth, -100 = all killed)
Settings: 10 µM unless noted

| Structure (SMILES) | growth |
| --- | --- |
| NC(=O)Nc1ccc(-n2cnc3cc(-c4ccc(O)cc4)ccc32)cc1 | 129% (inactive) |
| O=C(NC1=CC(=O)c2ccccc2C1=O)c1ccccc1 | -91% (active) |
| O=C(Nc1ccccc1Cl)Oc1ccc2ccccc2c1 | 104% (inactive) |
| N=c1n(Cc2ccccc2)c(N)cc(=O)n1Cc1ccccc1 | 83.3% (inactive) |
| Cc1cc2c(c(C)n1)CN(C(=O)Nc1nc(-c3cncs3)ccc1N)C2 | 110% (inactive) |
| CC(=O)N[C@H](C(=O)N[C@@H](CCCNC(=N)N)C(=O)N[C@@H](CCCCN)C(=O)N[C@@H](CCCNC(=N)N)C(=O)N[C@]1(C)CCCCCC/C=C\CCC[C@@](C)(C(=O)N[C@@H](CCCNC(=N)N)C(=O)N[C@@H](CCC(=O)O)C(=O)N[C@@H](CC(C)C)C(=O)N[C@H](C(=O)N[C@@H](CCC(=O)O)C(N)=O)C(C)C)NC(=O)[C@H](CCC(N)=O)NC(=O)[C@H](CC(C)C)NC(=O)[C@H](CC(C)C)NC(=O)[C@H](CCCNC(=N)N)NC(=O)[C@H](CCCNC(=N)N)NC(=O)[C@H](CC(C)C)NC1=O)C(C)C | 20.5% (inactive) |
| CC1OC(Oc2c(-c3ccc(O)c(O)c3)oc3cc(O)cc(O)c3c2=O)C(O)C(O)C1O (stereo unspecified) | 102% (inactive) |
| C[N+](C)(CCOC(c1ccccc1)c1ccccc1)CC(=O)OCc1ccccc1 | 100% (inactive) |
| C=C(C)[C@@H]1CC[C@]2(C(N)=O)CC[C@]3(C)[C@H](CC[C@@H]4[C@@]5(C)CCCNC(C)(C)[C@@H]5CC[C@]43C)[C@@H]12 | 78.3% (inactive) |
| CC1C(=O)NC2=Nc3ccccc3C(=O)NN21 (stereo unspecified) | 93.7% (inactive) |
| COc1ccccc1CNCCCN1C(=O)c2ccc3c4c(ccc(c24)C1=O)C(=O)N(CCCNCCCCNCCCCN)C3=O | -47% (active) |
